Only a selection was taken, and hits are over-represented in it overall.
nsP2pro inh – blocks chikungunya virus nsP2 protease peptide cleavage; Q8JUX6; FRET peptide cleavage, nsP2pro, fluorescence 1 h; Potency, µM (top dose mostly 24.9 µM), for the others: at the highest dose activity change, negative = inhibition, usual class: inhibitors; hit rate 1.1% among 31,000; AID 1964107; further: nearly all actives have a fitted effect of over 60% in size
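FRET cleavage of 2.5 uM peptide 2 by 150 nM CHIKV protease domain at pH 8.0 (Tris, Tween 20). Compounds at 7 concentrations (up to 25 uM) preincubated 15 min. Fluorescence read after 1 h at room temperature.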
CHIKV nsP2 cell – cell-based CHIKV nsP2 protease inhibition, secondary; shares compounds with nsP2pro inh; cell-based CHIKV nsP2 protease reporter assay; Potency, µM (titrated, usually from 51.1 µM), without a hit: top-dose activity change, negative = inhibition, hits mostly inhibitors; hit rate 10% among 450; AID 1964100; further: nearly all actives have a fitted effect of over 70% in size
Target sequence (Q8JUX6 220-798 limits assumed): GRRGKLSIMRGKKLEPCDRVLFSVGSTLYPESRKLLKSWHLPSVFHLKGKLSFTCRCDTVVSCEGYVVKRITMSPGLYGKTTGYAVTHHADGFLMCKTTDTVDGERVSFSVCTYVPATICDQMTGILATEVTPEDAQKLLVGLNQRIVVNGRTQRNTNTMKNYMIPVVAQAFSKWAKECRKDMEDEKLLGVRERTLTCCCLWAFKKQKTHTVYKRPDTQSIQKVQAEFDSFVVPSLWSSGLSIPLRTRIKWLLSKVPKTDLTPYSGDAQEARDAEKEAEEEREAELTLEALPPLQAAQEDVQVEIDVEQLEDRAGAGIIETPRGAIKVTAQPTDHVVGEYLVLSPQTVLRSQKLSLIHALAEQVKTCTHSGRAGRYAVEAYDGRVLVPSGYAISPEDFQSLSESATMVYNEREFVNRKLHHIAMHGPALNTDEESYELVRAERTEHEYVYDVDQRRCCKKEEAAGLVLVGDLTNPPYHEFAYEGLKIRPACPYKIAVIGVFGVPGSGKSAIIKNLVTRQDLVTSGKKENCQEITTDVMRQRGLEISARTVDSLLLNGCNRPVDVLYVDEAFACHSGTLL
CHIKV NSP2 FL – full-length CHIKV NSP2 protease inhibition, selectivity; Potency, µM (top dose mostly 50.7 µM), inactives show at the top dose activity change, negative = inhibition, usual class: inhibitors; Full-length CHIKV NSP2 protease enzymatic counterscreen; hit rate 39% among 410; AID 1964101; shares compounds with nsP2pro inh; further: nearly all actives have a fitted effect of over 65% in size
Furin counterscr – selectivity counter-screen for CHIKV nsP2 protease inhibitors: human furin; shares compounds with nsP2pro inh; Recombinant human furin enzymatic counterscreen, fluorogenic substrate; Potency, µM (series often up to 50.6 µM), without a hit: at the highest dose activity change, negative = inhibition, actives largely listed as inhibitors; hit rate 6% among 410; AID 1964102
NS23 peptide cs – selectivity test for CHIKV nsP2 protease inhibitors: endogenous NS2/3 peptide; shares compounds with nsP2pro inh; Purified CHIKV nsP2 protease, endogenous NS2/3 peptide cleavage; Potency, µM (doses to about 51 µM), for inactives: top-dose activity change, negative = inhibition, most hits filed as inhibitors; hit rate 34% among 410; further: nearly all actives have a fitted effect of over 55% in size
Papain counter – inhibits papain in a CHIKV nsP2 protease selectivity counterscreen; shares compounds with nsP2pro inh; purified papain protease activity, enzymatic inhibition; Potency, µM (titrated, usually from 51 µM), inactives show top-dose activity change, negative = inhibition, usual class: inhibitors; hit rate 5% among 410
nsP2pro confirm – CHIKV nsP2 protease inhibition, confirmatory qHTS; shares compounds with nsP2pro inh; Potency, µM (series often up to 25.5 µM), for inactives: at the top dose activity change, negative = inhibition, hits mostly inhibitors; hit rate 43% among 410; CHIKV nsP2 protease enzymatic activity, qHTS; further: nearly all actives have a fitted effect of over 75% in size
HCV NS3 4A cs – inhibits HCV NS3/4A protease in an nsP2pro selectivity counterscreen; shares compounds with nsP2pro inh; HCV NS3/4A protease biochemical counterscreen; Potency, µM (series often up to 50.9 µM), actives largely listed as inhibitors; hit rate 20% among 410; AID 1964106; further: nearly all actives have a fitted effect of over 55% in size
* marks the source's active call; other numbers are inactive results; [ ] = remark or other dose. The call rests on the fitted dose curve. On the % scale 0 is the no-effect control and ±100 the full control effect; potency means the concentration at half of the fitted maximal effect.

What do the screens show for `CN1C(C(=O)Nc2ccc(OC(F)(F)F)cc2)=CC(c2cccs2)=NS1(=O)=O`?
nsP2pro inh: -15%

How did Cc1cc2c(s1)c1cnn(Cc3c(Cl)cccc3Cl)c(=O)c1n2C do in these assays?
nsP2pro inh: 0%

Results for Cc1cccc2nc(NC3=NC(c4[nH]ncc4Cl)C4=C(CCCC4=O)N3)oc12 (stereo not given) ?
nsP2pro inh: -3%

Results for C/C=C/c1ccc(OC)cc1 ?
nsP2pro inh: -7%

What do the screens show for `CCC(C)/C=C(C)/C=C/C1=CC2=C(Cl)C(=O)C(C)(OC(C)=O)C(=O)C2=CN1C(CCC(=O)O)C(=O)O` (stereo not given)?
nsP2pro inh: -1%[10 µM]

What do the screens show for `Cc1ccc(S(=O)(=O)Nc2cnccc2C(=O)Nc2ccc(-c3nn[nH]n3)cc2)cc1`?
nsP2pro inh: inactive

What do the screens show for `O=C(O)c1ccc2nc(-c3cc(Cl)cc(Cl)c3)oc2c1`?
nsP2pro inh: -12%

Results for O=C(Nc1cnc(N2CCN(c3ccccc3)CC2)c(C(=O)O)c1)c1cccs1 ?
nsP2pro inh: 2.5µM*; CHIKV nsP2 cell: -1%; CHIKV NSP2 FL: 2.1µM*; Furin counterscr: inconclusive; NS23 peptide cs: 6.5µM*; Papain counter: -12%; nsP2pro confirm: 5.7µM*; HCV NS3 4A cs: 2.9µM*

Results for COc1ccc2nc3ccc(OC)cc3c(SCCCN)c2c1 ?
nsP2pro inh: -18%

What do the screens show for `N#CN1CCC[C@@H](n2nc(-c3ccc(Oc4ccc(F)cc4F)cc3)c(C(N)=O)c2N)C1`?
nsP2pro inh: inconclusive; CHIKV nsP2 cell: -10%; CHIKV NSP2 FL: 18µM*; Furin counterscr: -9%; NS23 peptide cs: inconclusive; Papain counter: inconclusive; nsP2pro confirm: 7.1µM*; HCV NS3 4A cs: inactive

Results for COC(=O)[C@H]1CCCN1C(=O)[C@@H]1C[C@H](NC(=O)NC(C)C)CN1C(=O)c1cccn1C ?
nsP2pro inh: -6%[39.2 µM]

Results for C[S+](=O)([O-])N1CCC(c2nnc3n2C(C(=O)NC2CCCCC2)CC3)CC1 (stereo not given) ?
nsP2pro inh: -6%

Results for O=C(N[C@H]1CO[C@H]2[C@@H]1OC[C@@H]2Nc1nccc(-c2cccc(F)c2)n1)c1cccs1 ?
nsP2pro inh: -10%[39.2 µM]

How did CCn1ccnc1CNC(=O)c1cc(OC)ccc1OC1CCN(C(=O)C2CC2)CC1 do in these assays?
nsP2pro inh: inactive

Results for c1cncc(CN2CCn3c(nnc3C3CCCNC3)C2)c1 (stereo not given) ?
nsP2pro inh: inconclusive; CHIKV nsP2 cell: 7%

Results for COc1cccc(CNC(=O)c2cn3cc(-c4cccc(OC)c4)sc3n2)c1 ?
nsP2pro inh: inactive

What do the screens show for `COc1ccc(CN(C(=O)COc2ccccc2OC)C2CCS(=O)(=O)C2)cc1` (stereo not given)?
nsP2pro inh: -19%

How did O=[S+]([O-])(Nc1ccccc1)c1ccc2c(c1)OCCN(Cc1nccs1)C2 do in these assays?
nsP2pro inh: 1%[39.2 µM]

Results for O=C1CCc2cc(S(=O)(=O)NCc3ccccc3)ccc2N1 ?
nsP2pro inh: 5%

What do the screens show for `CC(=O)c1ccc(N2CCN(c3ccc(NC(=O)c4cccs4)cc3C(=O)O)CC2)cc1`?
nsP2pro inh: -28%

Results for Cc1ccsc1C(=O)N1C[C@@H](F)C[C@H]1C(=O)N1CCCCC1 ?
nsP2pro inh: -8%

What do the screens show for `O=C(Cc1ccccc1)NCc1ccnc2[nH]ccc12`?
nsP2pro inh: -1%[39.2 µM]

What do the screens show for `O=C(NCCc1c[nH]c2ccc(O)cc12)c1ccc2ccccc2c1O`?
nsP2pro inh: 2%

Results for O=C(OC[C@H]1O[C@@H](OC(=O)c2cc(O)c(O)c(O)c2)[C@H](OC(=O)c2cc(O)c(O)c(O)c2)[C@@H](OC(=O)c2cc(O)c(O)c(O)c2)[C@@H]1OC(=O)c1cc(O)c(O)c(O)c1)c1cc(O)c(O)c(O)c1 ?
nsP2pro inh: 49%

Results for O=c1cc(-c2cccnc2)oc2c(NCCc3ccccn3)nccc12 ?
nsP2pro inh: -21%[39.2 µM]

How did COc1ccc(Br)c(C(=O)Nc2cc3c(cc2N2CCCC2)n(C)c(=O)c(=O)n3C)c1 do in these assays?
nsP2pro inh: -33%

How did COc1ccc(C[C@H](C)NC[C@@H](O)c2ccc(O)c(NC=O)c2)cc1 do in these assays?
nsP2pro inh: 12%

What do the screens show for `NC(=O)c1cc(F)cc2c1C(=O)N(C1CCN(C3CCC(F)(F)CC3)CC1)C2`?
nsP2pro inh: -11%

What do the screens show for `CN(C)Cc1nnc(C2CC(NC(=O)c3cc(-c4ccsc4)n[nH]3)C2)n1C` (stereo not given)?
nsP2pro inh: -1%

What do the screens show for `C[C@H](C(=O)NCCN1CCOCC1)C1CC[C@@]2(C)Cc3sc(CS(=O)(=O)C(C)(C)C)nc3[C@@H](C)[C@@H]2[C@H]1O` (stereo not given in full)?
nsP2pro inh: -26%

Results for CC(=O)c1c(C)oc2c1cc(NS(=O)(=O)c1c(C)cc(C)cc1C)c1ccccc12 ?
nsP2pro inh: -27%

How did CCN(CC)C(=O)[C@@H]1CCC[C@@H](NC(=O)c2ccc(Cl)cc2)CN(C)C(=O)C1 do in these assays?
nsP2pro inh: -7%[39.2 µM]

How did COc1ccc(CN2CCc3ncc(C(=O)NCc4ccc5c(c4)OCO5)n3CC2)cn1 do in these assays?
nsP2pro inh: inactive

Results for C[C@@H](O)[C@H](NC(=O)c1ccc(C#Cc2ccc(CN3CCOCC3)cc2)cc1)C(=O)NO ?
nsP2pro inh: -10%

What do the screens show for `O=C(NCc1ccccc1)c1nc(S(=O)(=O)Cc2ccc(F)cc2)ncc1Cl`?
nsP2pro inh: 7.6µM*; CHIKV nsP2 cell: 0.46µM*; CHIKV NSP2 FL: 12µM*; Furin counterscr: -2%; NS23 peptide cs: 5.2µM*; Papain counter: -4%; nsP2pro confirm: 3.6µM*; HCV NS3 4A cs: inconclusive

Source: PubChem BioAssay
